B1: unnamed (peptide)
chain: ISRRRLPVIMHRLKM

Molecular target: AgAbp1
Test: SPOT peptide array binding signal intensity (averaged, normalized) (arbitrary units (background-subtracted, floor 0; scale differs between SH3 domains)); higher = stronger binding of the SH3 domain to the peptide
Summary of the method: (§1)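 To measure binding, SH3 domains from four yeast species were fused to GST, expressed in E. coli BL21(DE3) and purified on glutathione Sepharose. Each domain was incubated at 10 μg/ml overnight at 4°C on cellulose membranes with synthetic 15-mer peptides whose cysteines were replaced by serines. Anti-GST antibody, an HRP anti-mouse secondary and luminol were used for detection, and images were quantified with Genespotter. Reported binding signal is normalized, background-subtracted spot intensity averaged over replicates, in arbitrary units that differ between domains.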

Question: B1 was tested. Which “SPOT peptide array binding signal intensity” value did it give?
Answer: 138

Molecular target: AgBbc1
Test: as above
Summary of the method: as §1

Question: Which “SPOT peptide array binding signal intensity” value does the source give for B1 here?
Answer: 16.2

Molecular target: AgBem1-D1
Test: as above
Summary of the method: as §1

Question: Which “SPOT peptide array binding signal intensity” value does the source give for B1 here?
Answer: 66

Molecular target: AgBzz1-D1
Test: as above
Summary of the method: as §1

Question: How did the “SPOT peptide array binding signal intensity” value turn out when B1 was run?
Answer: 49.5

Molecular target: AgBzz1-D2
Test: as above
Summary of the method: as §1

Question: With B1 as the binder, how does the “SPOT peptide array binding signal intensity” value read?
Answer: 14

Molecular target: AgCyk3
Test: as above
Summary of the method: as §1

Question: Which “SPOT peptide array binding signal intensity” value does the source give for B1 here?
Answer: 1

Molecular target: AgFus1
Test: as above
Summary of the method: as §1

Question: With B1 as the binder, how does the “SPOT peptide array binding signal intensity” value read?
Answer: 423

Molecular target: AgHof1
Test: as above
Summary of the method: as §1

Question: B1 was tested. Which “SPOT peptide array binding signal intensity” value did it give?
Answer: 6.5

Molecular target: AgHse1
Test: as above
Summary of the method: as §1

Question: How did the “SPOT peptide array binding signal intensity” value turn out when B1 was run?
Answer: 1310

Molecular target: AgLsb1
Test: as above
Summary of the method: as §1

Question: How did the “SPOT peptide array binding signal intensity” value turn out when B1 was run?
Answer: 2.75

Molecular target: AgLsb4
Test: as above
Summary of the method: as §1

Question: For B1, which “SPOT peptide array binding signal intensity” value is on record?
Answer: 40

Molecular target: AgMyo5
Test: as above
Summary of the method: as §1

Question: B1 was tested. Which “SPOT peptide array binding signal intensity” value did it give?
Answer: 0.25

Molecular target: AgNbp2
Test: as above
Summary of the method: as §1

Question: Which “SPOT peptide array binding signal intensity” value does the source give for B1 here?
Answer: 303

Molecular target: AgRvs167
Test: as above
Summary of the method: as §1

Question: With B1 as the binder, how does the “SPOT peptide array binding signal intensity” value read?
Answer: 16.5

Molecular target: AgSho1
Test: as above
Summary of the method: as §1

Question: B1 was tested. Which “SPOT peptide array binding signal intensity” value did it give?
Answer: 240

Molecular target: AgSla1-D1-D2
Test: as above
Summary of the method: as §1

Question: For B1, which “SPOT peptide array binding signal intensity” value is on record?
Answer: 158

Molecular target: AgSla1-D3
Test: as above
Summary of the method: as §1

Question: With B1 as the binder, how does the “SPOT peptide array binding signal intensity” value read?
Answer: 9.5

Molecular target: CaAbp1-D1
Test: as above
Summary of the method: as §1

Question: With B1 as the binder, how does the “SPOT peptide array binding signal intensity” value read?
Answer: 617

Molecular target: CaAbp1-D2
Test: as above
Summary of the method: as §1

Question: How did the “SPOT peptide array binding signal intensity” value turn out when B1 was run?
Answer: 645

Molecular target: CaBbc1
Test: as above
Summary of the method: as §1

Question: With B1 as the binder, how does the “SPOT peptide array binding signal intensity” value read?
Answer: 142

Molecular target: CaBem1-D1
Test: as above
Summary of the method: as §1

Question: How did the “SPOT peptide array binding signal intensity” value turn out when B1 was run?
Answer: 102

Molecular target: CaBzz1-D1
Test: as above
Summary of the method: as §1

Question: With B1 as the binder, how does the “SPOT peptide array binding signal intensity” value read?
Answer: 49

Molecular target: CaBzz1-D2
Test: as above
Summary of the method: as §1

Question: With B1 as the binder, how does the “SPOT peptide array binding signal intensity” value read?
Answer: 42.5

Molecular target: CaCyk3
Test: as above
Summary of the method: as §1

Question: Which “SPOT peptide array binding signal intensity” value does the source give for B1 here?
Answer: 36

Molecular target: CaFus1
Test: as above
Summary of the method: as §1

Question: B1 was tested. Which “SPOT peptide array binding signal intensity” value did it give?
Answer: 542

Molecular target: CaHof1
Test: as above
Summary of the method: as §1

Question: How did the “SPOT peptide array binding signal intensity” value turn out when B1 was run?
Answer: 1

Molecular target: CaHse1
Test: as above
Summary of the method: as §1

Question: How did the “SPOT peptide array binding signal intensity” value turn out when B1 was run?
Answer: 61

Molecular target: CaLsb1
Test: as above
Summary of the method: as §1

Question: Which “SPOT peptide array binding signal intensity” value does the source give for B1 here?
Answer: ≤ 0

Molecular target: CaLsb4
Test: as above
Summary of the method: as §1

Question: B1 was tested. Which “SPOT peptide array binding signal intensity” value did it give?
Answer: 177

Molecular target: CaMyo5
Test: as above
Summary of the method: as §1

Question: How did the “SPOT peptide array binding signal intensity” value turn out when B1 was run?
Answer: 0.5

Molecular target: CaNbp2
Test: as above
Summary of the method: as §1

Question: How did the “SPOT peptide array binding signal intensity” value turn out when B1 was run?
Answer: 812

Molecular target: CaRvs167
Test: as above
Summary of the method: as §1

Question: Which “SPOT peptide array binding signal intensity” value does the source give for B1 here?
Answer: 42.3

Molecular target: CaRvs167-3
Test: as above
Summary of the method: as §1

Question: For B1, which “SPOT peptide array binding signal intensity” value is on record?
Answer: 153

Molecular target: CaSho1
Test: as above
Summary of the method: as §1

Question: Which “SPOT peptide array binding signal intensity” value does the source give for B1 here?
Answer: 738

Molecular target: CaSla1-D1-D2
Test: as above
Summary of the method: as §1

Question: How did the “SPOT peptide array binding signal intensity” value turn out when B1 was run?
Answer: 386

Molecular target: CaSla1-D3
Test: as above
Summary of the method: as §1

Question: For B1, which “SPOT peptide array binding signal intensity” value is on record?
Answer: 99.8

Molecular target: ScAbp1
Test: as above
Summary of the method: as §1

Question: How did the “SPOT peptide array binding signal intensity” value turn out when B1 was run?
Answer: 150

Molecular target: ScBbc1
Test: as above
Summary of the method: as §1

Question: For B1, which “SPOT peptide array binding signal intensity” value is on record?
Answer: 10.5

Molecular target: ScBem1-D1
Test: as above
Summary of the method: as §1

Question: For B1, which “SPOT peptide array binding signal intensity” value is on record?
Answer: 23

Molecular target: ScBzz1-D1
Test: as above
Summary of the method: as §1

Question: B1 was tested. Which “SPOT peptide array binding signal intensity” value did it give?
Answer: 8.5

Molecular target: ScBzz1-D2
Test: as above
Summary of the method: as §1

Question: For B1, which “SPOT peptide array binding signal intensity” value is on record?
Answer: 9

Molecular target: ScCyk3
Test: as above
Summary of the method: as §1

Question: With B1 as the binder, how does the “SPOT peptide array binding signal intensity” value read?
Answer: 49

Molecular target: ScFus1
Test: as above
Summary of the method: as §1

Question: With B1 as the binder, how does the “SPOT peptide array binding signal intensity” value read?
Answer: 516

Molecular target: ScHof1
Test: as above
Summary of the method: as §1

Question: With B1 as the binder, how does the “SPOT peptide array binding signal intensity” value read?
Answer: 1

Molecular target: ScHse1
Test: as above
Summary of the method: as §1

Question: For B1, which “SPOT peptide array binding signal intensity” value is on record?
Answer: 1390

Molecular target: ScLsb1
Test: as above
Summary of the method: as §1

Question: Which “SPOT peptide array binding signal intensity” value does the source give for B1 here?
Answer: 32.5

Molecular target: ScLsb2
Test: as above
Summary of the method: as §1

Question: B1 was tested. Which “SPOT peptide array binding signal intensity” value did it give?
Answer: 2

Molecular target: ScLsb3
Test: as above
Summary of the method: as §1

Question: How did the “SPOT peptide array binding signal intensity” value turn out when B1 was run?
Answer: 1300

Molecular target: ScLsb4
Test: as above
Summary of the method: as §1

Question: Which “SPOT peptide array binding signal intensity” value does the source give for B1 here?
Answer: 42

Molecular target: ScMyo3
Test: as above
Summary of the method: as §1

Question: How did the “SPOT peptide array binding signal intensity” value turn out when B1 was run?
Answer: ≤ 0

Molecular target: ScMyo5
Test: as above
Summary of the method: as §1

Question: With B1 as the binder, how does the “SPOT peptide array binding signal intensity” value read?
Answer: ≤ 0

Molecular target: ScNbp2
Test: as above
Summary of the method: as §1

Question: Which “SPOT peptide array binding signal intensity” value does the source give for B1 here?
Answer: 485

Molecular target: ScPex13
Test: as above
Summary of the method: as §1

Question: B1 was tested. Which “SPOT peptide array binding signal intensity” value did it give?
Answer: 18

Molecular target: ScRvs167
Test: as above
Summary of the method: as §1

Question: For B1, which “SPOT peptide array binding signal intensity” value is on record?
Answer: 216

Molecular target: ScSho1
Test: as above
Summary of the method: as §1

Question: B1 was tested. Which “SPOT peptide array binding signal intensity” value did it give?
Answer: 1520

Molecular target: ScSla1-D1-D2
Test: as above
Summary of the method: as §1

Question: For B1, which “SPOT peptide array binding signal intensity” value is on record?
Answer: 222

Molecular target: ScSla1-D3
Test: as above
Summary of the method: as §1

Question: With B1 as the binder, how does the “SPOT peptide array binding signal intensity” value read?
Answer: 70.5

Molecular target: SpAbp1-D1
Test: as above
Summary of the method: as §1

Question: Which “SPOT peptide array binding signal intensity” value does the source give for B1 here?
Answer: 714

Molecular target: SpBbc1
Test: as above
Summary of the method: as §1

Question: B1 was tested. Which “SPOT peptide array binding signal intensity” value did it give?
Answer: 0.5

Molecular target: SpBzz1-D1
Test: as above
Summary of the method: as §1

Question: With B1 as the binder, how does the “SPOT peptide array binding signal intensity” value read?
Answer: 124

Molecular target: SpBzz1-D2
Test: as above
Summary of the method: as §1

Question: For B1, which “SPOT peptide array binding signal intensity” value is on record?
Answer: 0.5

Molecular target: SpCyk3
Test: as above
Summary of the method: as §1

Question: For B1, which “SPOT peptide array binding signal intensity” value is on record?
Answer: 16

Molecular target: SpHof1
Test: as above
Summary of the method: as §1

Question: For B1, which “SPOT peptide array binding signal intensity” value is on record?
Answer: 285

Molecular target: SpHof1-2
Test: as above
Summary of the method: as §1

Question: How did the “SPOT peptide array binding signal intensity” value turn out when B1 was run?
Answer: 101

Molecular target: SpHof1-3
Test: as above
Summary of the method: as §1

Question: Which “SPOT peptide array binding signal intensity” value does the source give for B1 here?
Answer: 618

Molecular target: SpHse1
Test: as above
Summary of the method: as §1

Question: How did the “SPOT peptide array binding signal intensity” value turn out when B1 was run?
Answer: 690

Molecular target: SpLsb1
Test: as above
Summary of the method: as §1

Question: With B1 as the binder, how does the “SPOT peptide array binding signal intensity” value read?
Answer: 1.5

Molecular target: SpLsb4
Test: as above
Summary of the method: as §1

Question: B1 was tested. Which “SPOT peptide array binding signal intensity” value did it give?
Answer: 484

Molecular target: SpMyo1
Test: as above
Summary of the method: as §1

Question: Which “SPOT peptide array binding signal intensity” value does the source give for B1 here?
Answer: 2.5

Molecular target: SpNbp2
Test: as above
Summary of the method: as §1

Question: With B1 as the binder, how does the “SPOT peptide array binding signal intensity” value read?
Answer: 437

Molecular target: SpPex13
Test: as above
Summary of the method: as §1

Question: Which “SPOT peptide array binding signal intensity” value does the source give for B1 here?
Answer: 22

Molecular target: SpRvs167
Test: as above
Summary of the method: as §1

Question: Which “SPOT peptide array binding signal intensity” value does the source give for B1 here?
Answer: 159

Molecular target: SpSla1-D1-D2
Test: as above
Summary of the method: as §1

Question: With B1 as the binder, how does the “SPOT peptide array binding signal intensity” value read?
Answer: 14

Molecular target: SpSla1-D3
Test: as above
Summary of the method: as §1

Question: With B1 as the binder, how does the “SPOT peptide array binding signal intensity” value read?
Answer: 18.5
